A number with no mark means an inactive call.
These targets were tested with C#CCNC(=O)CCSSCCC(=O)NCCc1ccc(C=O)c(C=O)c1 (assay: lysine labeling ratio R10:1 (500 µM / 50 µM probe), SILAC-ABPP in living cells; higher = lower intrinsic lysine reactivity toward the probe, active = 2 or less). Details: HeLa; probe concentrations 500 vs 50 µM.
Procedure, shortened: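 Forward and reverse SILAC label swaps were used with living light and heavy HeLa cells in PBS at room temperature, which were given an alkyne-tagged, disulfide-linked lysine probe at 50 µM or 500 µM. R is the per-lysine filtered median high-probe/low-probe MS1 peptide ratio, with the median then taken across both swap directions. Values are limited to 20.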
Chain of UniProt Q15149 (Q15149 whole entry): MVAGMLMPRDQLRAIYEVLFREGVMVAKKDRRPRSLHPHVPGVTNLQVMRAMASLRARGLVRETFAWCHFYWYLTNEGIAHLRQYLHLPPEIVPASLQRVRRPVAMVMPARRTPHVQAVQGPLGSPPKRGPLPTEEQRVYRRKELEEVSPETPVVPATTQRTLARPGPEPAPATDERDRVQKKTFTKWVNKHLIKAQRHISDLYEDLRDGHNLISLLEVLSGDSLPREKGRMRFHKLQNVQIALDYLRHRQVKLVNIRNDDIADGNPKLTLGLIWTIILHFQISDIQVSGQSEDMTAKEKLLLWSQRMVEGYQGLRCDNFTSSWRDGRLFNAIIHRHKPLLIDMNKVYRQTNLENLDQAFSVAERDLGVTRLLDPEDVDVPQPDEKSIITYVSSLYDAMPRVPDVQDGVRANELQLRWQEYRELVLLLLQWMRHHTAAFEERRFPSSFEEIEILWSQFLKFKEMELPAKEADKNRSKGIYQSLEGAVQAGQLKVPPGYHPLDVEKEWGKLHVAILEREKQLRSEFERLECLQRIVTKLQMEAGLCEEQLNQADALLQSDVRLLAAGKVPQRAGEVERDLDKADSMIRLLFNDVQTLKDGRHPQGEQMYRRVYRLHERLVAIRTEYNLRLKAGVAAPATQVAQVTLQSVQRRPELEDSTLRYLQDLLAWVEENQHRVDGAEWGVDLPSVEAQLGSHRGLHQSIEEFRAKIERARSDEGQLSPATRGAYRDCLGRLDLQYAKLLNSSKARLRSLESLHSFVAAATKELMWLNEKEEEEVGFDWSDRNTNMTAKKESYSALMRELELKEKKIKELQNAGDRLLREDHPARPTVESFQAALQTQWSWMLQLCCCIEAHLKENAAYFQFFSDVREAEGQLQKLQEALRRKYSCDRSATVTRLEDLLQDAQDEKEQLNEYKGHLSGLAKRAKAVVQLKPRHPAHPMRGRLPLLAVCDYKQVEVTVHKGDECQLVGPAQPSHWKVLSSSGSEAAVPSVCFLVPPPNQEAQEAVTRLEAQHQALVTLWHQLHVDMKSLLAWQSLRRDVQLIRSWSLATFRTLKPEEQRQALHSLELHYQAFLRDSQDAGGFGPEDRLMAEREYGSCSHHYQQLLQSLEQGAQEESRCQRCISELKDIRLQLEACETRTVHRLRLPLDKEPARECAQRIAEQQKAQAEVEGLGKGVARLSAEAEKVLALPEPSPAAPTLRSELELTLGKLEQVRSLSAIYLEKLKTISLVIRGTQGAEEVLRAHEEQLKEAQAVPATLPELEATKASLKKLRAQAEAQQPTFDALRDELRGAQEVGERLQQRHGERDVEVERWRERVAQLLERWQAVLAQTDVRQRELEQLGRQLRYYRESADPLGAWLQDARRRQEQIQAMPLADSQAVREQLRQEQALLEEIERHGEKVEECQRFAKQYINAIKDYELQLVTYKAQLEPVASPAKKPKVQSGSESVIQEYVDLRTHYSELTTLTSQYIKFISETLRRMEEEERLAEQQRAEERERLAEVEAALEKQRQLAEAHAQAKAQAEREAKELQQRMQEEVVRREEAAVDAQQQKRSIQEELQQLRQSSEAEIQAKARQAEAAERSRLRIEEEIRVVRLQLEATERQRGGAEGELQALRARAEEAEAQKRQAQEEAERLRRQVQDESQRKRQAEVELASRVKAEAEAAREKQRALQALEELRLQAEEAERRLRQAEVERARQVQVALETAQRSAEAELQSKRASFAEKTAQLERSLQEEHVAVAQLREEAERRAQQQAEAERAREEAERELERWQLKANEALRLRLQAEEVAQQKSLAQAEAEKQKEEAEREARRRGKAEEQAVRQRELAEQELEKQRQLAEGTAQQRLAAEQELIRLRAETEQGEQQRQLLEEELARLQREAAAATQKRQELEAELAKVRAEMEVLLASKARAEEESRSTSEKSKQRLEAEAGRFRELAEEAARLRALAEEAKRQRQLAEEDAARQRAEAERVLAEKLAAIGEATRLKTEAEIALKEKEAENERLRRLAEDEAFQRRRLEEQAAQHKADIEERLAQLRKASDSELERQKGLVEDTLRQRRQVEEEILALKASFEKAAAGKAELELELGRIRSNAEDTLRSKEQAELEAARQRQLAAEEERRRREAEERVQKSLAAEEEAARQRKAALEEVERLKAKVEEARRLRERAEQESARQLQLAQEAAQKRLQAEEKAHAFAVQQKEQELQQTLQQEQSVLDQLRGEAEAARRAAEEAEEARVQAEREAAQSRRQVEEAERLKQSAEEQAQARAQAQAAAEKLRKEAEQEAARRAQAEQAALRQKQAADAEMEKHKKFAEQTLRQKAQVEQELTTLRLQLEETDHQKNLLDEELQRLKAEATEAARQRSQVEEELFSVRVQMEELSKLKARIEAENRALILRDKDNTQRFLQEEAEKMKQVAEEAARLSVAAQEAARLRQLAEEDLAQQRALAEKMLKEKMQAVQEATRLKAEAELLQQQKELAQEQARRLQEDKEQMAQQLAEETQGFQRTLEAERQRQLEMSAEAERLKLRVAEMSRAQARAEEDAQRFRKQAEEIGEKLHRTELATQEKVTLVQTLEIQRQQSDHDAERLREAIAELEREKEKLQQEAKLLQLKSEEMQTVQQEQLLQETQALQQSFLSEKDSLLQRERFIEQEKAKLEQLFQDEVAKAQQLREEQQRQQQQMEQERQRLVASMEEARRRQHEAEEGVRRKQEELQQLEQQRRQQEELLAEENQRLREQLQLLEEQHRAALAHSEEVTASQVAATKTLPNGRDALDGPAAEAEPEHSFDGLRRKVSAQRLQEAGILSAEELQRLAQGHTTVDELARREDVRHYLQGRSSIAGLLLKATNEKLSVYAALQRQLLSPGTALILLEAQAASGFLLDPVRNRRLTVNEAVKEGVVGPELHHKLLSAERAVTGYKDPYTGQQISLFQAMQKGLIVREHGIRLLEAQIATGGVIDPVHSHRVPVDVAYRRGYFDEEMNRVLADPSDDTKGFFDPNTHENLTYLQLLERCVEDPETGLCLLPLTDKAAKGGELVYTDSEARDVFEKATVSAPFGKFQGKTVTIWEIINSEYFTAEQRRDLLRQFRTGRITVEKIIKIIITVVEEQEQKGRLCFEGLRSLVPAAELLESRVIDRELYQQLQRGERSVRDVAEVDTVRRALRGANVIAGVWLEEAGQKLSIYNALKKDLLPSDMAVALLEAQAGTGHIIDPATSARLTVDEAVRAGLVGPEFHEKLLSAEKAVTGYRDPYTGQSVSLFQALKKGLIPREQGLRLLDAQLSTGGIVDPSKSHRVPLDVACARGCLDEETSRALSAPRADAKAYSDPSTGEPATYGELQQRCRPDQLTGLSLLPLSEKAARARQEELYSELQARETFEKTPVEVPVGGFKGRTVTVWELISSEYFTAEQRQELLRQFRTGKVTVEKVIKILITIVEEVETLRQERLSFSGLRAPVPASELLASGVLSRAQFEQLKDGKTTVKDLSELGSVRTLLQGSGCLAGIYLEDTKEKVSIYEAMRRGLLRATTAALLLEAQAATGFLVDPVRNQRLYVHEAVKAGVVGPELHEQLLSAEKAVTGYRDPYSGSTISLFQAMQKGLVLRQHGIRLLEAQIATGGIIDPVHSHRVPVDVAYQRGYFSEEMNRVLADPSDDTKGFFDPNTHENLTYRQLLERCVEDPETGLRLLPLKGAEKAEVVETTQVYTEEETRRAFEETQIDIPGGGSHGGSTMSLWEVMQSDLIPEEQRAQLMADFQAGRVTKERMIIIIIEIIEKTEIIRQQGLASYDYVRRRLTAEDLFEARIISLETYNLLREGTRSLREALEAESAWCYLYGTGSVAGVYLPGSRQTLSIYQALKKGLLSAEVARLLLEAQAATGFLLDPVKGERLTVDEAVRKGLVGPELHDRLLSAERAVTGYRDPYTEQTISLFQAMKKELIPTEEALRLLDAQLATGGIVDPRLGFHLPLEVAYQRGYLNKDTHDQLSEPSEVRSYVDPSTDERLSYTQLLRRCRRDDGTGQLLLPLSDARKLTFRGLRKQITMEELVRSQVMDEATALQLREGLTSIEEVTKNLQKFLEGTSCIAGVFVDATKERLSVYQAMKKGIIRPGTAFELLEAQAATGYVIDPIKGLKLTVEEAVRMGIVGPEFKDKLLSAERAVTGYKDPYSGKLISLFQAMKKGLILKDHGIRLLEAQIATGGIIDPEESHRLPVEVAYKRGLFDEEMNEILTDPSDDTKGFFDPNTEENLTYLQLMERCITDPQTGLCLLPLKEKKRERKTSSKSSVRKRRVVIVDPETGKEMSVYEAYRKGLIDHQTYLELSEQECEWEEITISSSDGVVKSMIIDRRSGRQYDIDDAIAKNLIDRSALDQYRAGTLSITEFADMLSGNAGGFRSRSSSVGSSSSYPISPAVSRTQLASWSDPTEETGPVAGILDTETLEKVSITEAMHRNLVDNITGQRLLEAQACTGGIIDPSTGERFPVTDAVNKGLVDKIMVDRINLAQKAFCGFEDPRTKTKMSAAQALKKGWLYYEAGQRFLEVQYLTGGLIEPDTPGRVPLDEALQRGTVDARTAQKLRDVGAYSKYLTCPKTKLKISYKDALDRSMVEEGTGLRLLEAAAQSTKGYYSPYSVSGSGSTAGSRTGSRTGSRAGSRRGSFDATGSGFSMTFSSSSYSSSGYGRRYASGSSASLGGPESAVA
Chain of UniProt Q16181 (Q16181 whole entry): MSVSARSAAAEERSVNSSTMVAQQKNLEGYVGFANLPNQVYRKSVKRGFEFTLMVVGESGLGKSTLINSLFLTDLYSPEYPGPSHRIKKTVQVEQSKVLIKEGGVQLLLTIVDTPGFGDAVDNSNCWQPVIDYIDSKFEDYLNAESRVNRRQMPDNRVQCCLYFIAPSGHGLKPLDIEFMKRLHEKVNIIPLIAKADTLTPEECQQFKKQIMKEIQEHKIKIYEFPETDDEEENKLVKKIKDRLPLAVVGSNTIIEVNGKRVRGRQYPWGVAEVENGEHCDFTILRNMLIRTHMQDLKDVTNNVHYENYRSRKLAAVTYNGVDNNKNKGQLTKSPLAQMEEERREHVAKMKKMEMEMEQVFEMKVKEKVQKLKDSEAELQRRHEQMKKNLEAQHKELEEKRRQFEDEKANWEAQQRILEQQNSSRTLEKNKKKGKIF
In the case of “LDLR (lysine site: K596) (UniProt P01130)”, the “lysine labeling ratio R10:1” value is reported as 1.28 (active).
For “ANXA2 (lysine site: K204) (UniProt P07355)”, the “lysine labeling ratio R10:1” value was 7.37.
With UniProt Q16181 (lysine site: K408) the “lysine labeling ratio R10:1” value was 3.83.
With “CSPG4 (lysine site: K1711) (UniProt Q6UVK1)” the “lysine labeling ratio R10:1” value was 0.655 (active).
With UniProt Q15149 (lysine site: K3925) the “lysine labeling ratio R10:1” value was 3.1.
For UniProt Q9UHN6 (lysine site: K1262), the “lysine labeling ratio R10:1” value was 2.6.
In the case of “LMO7 (lysine site: K1455) (UniProt Q8WWI1)”, the “lysine labeling ratio R10:1” value is reported as 1.37 (active).
“TLN1 (lysine site: K1171) (UniProt Q9Y490)” was tested, and the “lysine labeling ratio R10:1” value was 1.76 (active).
With “HSPD1 (lysine site: K31) (UniProt P10809)” the “lysine labeling ratio R10:1” value was 4.2.
“SPTAN1 (lysine site: K2195) (UniProt Q13813)” was tested, and the “lysine labeling ratio R10:1” value was 1.91 (active).
UniProt P0C0S5 (lysine site: K16) was tested, and the “lysine labeling ratio R10:1” value was 1.12 (active).
In the case of “PLAUR (lysine site: K29) (UniProt Q03405)”, the “lysine labeling ratio R10:1” value is reported as 3.61.
With “FN1 (lysine site: K2030) (UniProt P02751)” the “lysine labeling ratio R10:1” value was 0.807 (active).
With “LAMB1 (lysine site: K1505) (UniProt P07942)” the “lysine labeling ratio R10:1” value was 3.69.
“SLC39A10 (lysine site: K317) (UniProt Q9ULF5)” was tested, and the “lysine labeling ratio R10:1” value was 6.58.
With “GPI (lysine site: K454) (UniProt P06744)” the “lysine labeling ratio R10:1” value was 2.77.
In the case of “CD44 (lysine site: K158) (UniProt P16070)”, the “lysine labeling ratio R10:1” value is reported as 4.38.
With UniProt P55072 (lysine site: K658) the “lysine labeling ratio R10:1” value was 6.64.
In the case of UniProt Q15149 (lysine site: K1718), the “lysine labeling ratio R10:1” value is reported as 4.36.
In the case of “MSN (lysine site: K360) (UniProt P26038)”, the “lysine labeling ratio R10:1” value is reported as 2.83.
UniProt P05186 (lysine site: K346) was tested, and the “lysine labeling ratio R10:1” value was 0.557 (active).
With UniProt Q6NZI2 (lysine site: K258) the “lysine labeling ratio R10:1” value was 9.27.
With “ACSL3 (lysine site: K706) (UniProt O95573)” the “lysine labeling ratio R10:1” value was 3.43.
In the case of “ITGA6 (lysine site: K946) (UniProt P23229)”, the “lysine labeling ratio R10:1” value is reported as 2.37.
In the case of “SPTAN1 (lysine site: K1274) (UniProt Q13813)”, the “lysine labeling ratio R10:1” value is reported as 3.51.
With “ITIH1 (lysine site: K125) (UniProt P19827)” the “lysine labeling ratio R10:1” value was 4.42.
For UniProt P25705 (lysine site: K161), the “lysine labeling ratio R10:1” value was 3.49.
With “TFRC (lysine site: K673) (UniProt P02786)” the “lysine labeling ratio R10:1” value was 3.
In the case of UniProt P62244 (lysine site: K88), the “lysine labeling ratio R10:1” value is reported as 1.79 (active).
“LTF (lysine site: K320) (UniProt P02788)” was tested, and the “lysine labeling ratio R10:1” value was 1.48 (active).
For “FASN (lysine site: K41) (UniProt P49327)”, the “lysine labeling ratio R10:1” value was 0.712 (active).
With “KTN1 (lysine site: K617) (UniProt Q86UP2)” the “lysine labeling ratio R10:1” value was 1.17 (active).
For “SEMA3C (lysine site: K163) (UniProt Q99985)”, the “lysine labeling ratio R10:1” value was 3.6.
For “CKAP4 (lysine site: K223) (UniProt Q07065)”, the “lysine labeling ratio R10:1” value was 2.5.
In the case of “PLS3 (lysine site: K52) (UniProt P13797)”, the “lysine labeling ratio R10:1” value is reported as 2.05.
For “TUBA1A (lysine site: K336) (UniProt Q71U36)”, the “lysine labeling ratio R10:1” value was 2 (active).
“M6PR (lysine site: K99) (UniProt P20645)” was tested, and the “lysine labeling ratio R10:1” value was 1.86 (active).
“S100A4 (lysine site: K57) (UniProt P26447)” was tested, and the “lysine labeling ratio R10:1” value was 3.85.
“ANPEP (lysine site: K923) (UniProt P15144)” was tested, and the “lysine labeling ratio R10:1” value was 2.33.
With “CELSR2 (lysine site: K2300) (UniProt Q9HCU4)” the “lysine labeling ratio R10:1” value was 1.18 (active).

Reference: the supplement of paper PMC11001985
